Compound activity deposited in PubChem BioAssay by National Center for Advancing Translational Sciences (NCATS).
Marburg entry: blocks Marburg virus binding or cell entry. Marburg virus pseudotype entry/binding inhibition, cell-based. AID 720532. Potency, µM (series often up to 49.2 µM), for inactives: top-dose activity change, negative = inhibition, usual class: inhibitors. actives 6.5% (n = 18,000)
LASV entry inh: Lassa virus entry inhibition. Lassa virus pseudotyped entry inhibition, cell-based qHTS. Potency, µM (titrated, usually from 49.2 µM), for the others: top-dose activity change, negative = inhibition, actives largely listed as inhibitors. actives 4.1% (n = 18,000)
* marks the source's active call; other numbers are inactive results; u = inconclusive; x = not tested or not shown; ! = not active in a repeat; [ ] = dose if it differs, or a comment. An excerpt weighted towards active compounds, which were near 7.1% of everything screened. Calls come from the whole dose curve; tested in HEK293 cells. % is set by controls: 0 for no effect and ±100 for the full control effect; potency is the fitted concentration of half-maximal effect.

SMILES	Marburg entry	LASV entry inh
CN(C)CCCOc1nn(Cc2ccccc2)c2ccccc12	u	-22%[17.8 µM]
O=C1C=C2C(=CCOC2O)O1 (stereo not given)	1.1µM*	3.2µM*
CN(C)CCCSC(=N)N	14µM*!	-1%
c1ccc2c(c1)SCc1c-2[nH]c2ccccc12	11µM*	u
CCOC(=O)c1ccc(OC(=O)CCCCCN=C(N)N)cc1	38%[17.8 µM]	-2%[17.8 µM]
O=C(O)c1cc(O)c2c(c1)[O][Bi][O]2	4%	5%
CCN(CC)C(=O)c1cc(S(=O)(=O)Cc2ccccc2)c(N2CCC(c3ccccc3)CC2)cc1N(CC)CCN(C)C	5µM*	14µM*
CC=CC(=O)C[C@H]1CC[C@@H](C)[C@@H](CCO)O1	33%[8.59 µM]	0%[8.59 µM]
CCCCCC1C(=O)O[C@H](C)[C@@H](NC(=O)c2cccc(NC=O)c2O)C(=O)OC(C)C1OC(=O)CC(C)C (stereo not given in full)	0.1µM*	u
COc1cc2oc(=O)cc(-c3ccc(-c4cccc(N)c4)cc3)c2c(OC)c1OC	u	-21%
O=C(NCC1CC1)c1ccc(-c2cccc(C(=O)NC3CC3)c2)cc1	36%	36%
Oc1cc(O)c2c(c1)OC(c1cc(O)c(O)c(O)c1)C(O)C2 (stereo not given)	u	3%
C[N+](C)(CCOc1ccccc1)Cc1cccs1	13%	-17%
N#Cc1ccc(OCc2cn(CC(=O)c3ccc(O)cc3)nn2)cc1	14%	-15%
OCCCNc1nccc(-c2c(-c3ccc(F)cc3)nn3cc(C(F)(F)F)ccc23)n1	u	-39%
Nc1ccc(CCN2CCN(c3cccc(C(F)(F)F)c3)CC2)cc1	-14%	u
CCCCCCCCCCC1=C(C)C(=O)C(OC)=C(OC)C1=O	-5%	-9%
C[C@@H]1CC[C@H]2C(=O)N(Cc3ccc(Cl)cc3)C[C@H](O)CN2[C@@H]1c1ccc(Br)cc1	29%[8.59 µM]	-8%[8.59 µM]
COc1cc2c(cc1OC)C(=O)C(CC1CCN(Cc3ccccc3)CC1)C2 (stereo not given)	u	-17%
Oc1ccc(/C=C/c2cc(O)cc(O)c2)cc1	7.1µM*	7.9µM*
C#CCN1C(=O)[C@]2(O[C@H](COc3ccccc3)CC3=C2CCC3)c2ccccc21	-41%[8.59 µM]	x
CCOC(=O)CN1C(=O)[C@]2(O[C@H](COc3ccccc3)CC3=CCCC32)c2c(Br)cccc21 (stereo not given in full)	5%[8.59 µM]	x
N=c1ccn2c(n1)OC1C(O)C(CO)OC12 (stereo not given)	0.71µM*	u
COc1cc2nc(N3CCN(C(=O)C4COc5ccccc5O4)CC3)nc(N)c2cc1OC (stereo not given)	u	-3%[17.8 µM]
N=c1ccn2c(n1)OCC1C2O[C@@H](O)[C@H]1O (stereo not given in full)	14µM*	u
SMILES	Marburg entry	LASV entry inh
C[C@@H]1C[C@H]2[C@@H](Cc3ccccc3)C(=O)N3[C@@H](C[C@@H](C)[C@@H]3c3ccccc3)[C@@H](Cc3ccccc3)C(=O)N2[C@H]1c1ccccc1	u	-15%[8.59 µM]
C[C@H]1CN(c2ccccc2)C(=O)[C@H]1CC(=O)Nc1ccc(Br)cc1	-9%	25%
COc1ccc(/C=C/C(=O)c2cc(O)ccc2O)cc1	-20%	0.89µM*
Nc1ncnc2nc[nH]c12	17%	7%
CO[C@H]1[C@@H](O)C[C@H](O[C@H]2[C@@H](O)C[C@H](O[C@H]3[C@@H](O)C[C@H](O[C@H]4CC[C@@]5(C)[C@H](CC[C@@H]6[C@@H]5C[C@@H](O)[C@]5(C)[C@@H](C7=CC(=O)OC7)CC[C@]65O)C4)O[C@@H]3C)O[C@@H]2C)O[C@@H]1C	7.1µM*	u
CC(=O)[C@]12[C@H](c3ccccc3)[C@@H]3CCN(C(=O)N[C@H]1c1ccccc1)[C@@]32C	-11%[8.59 µM]	-1%[8.59 µM]
CC(C)=CCC12CC3[C@@H](O)C(C(=O)c4ccccc4)(C1=O)C(=O)C(CC=C(C)C)(C2=O)C3(C)C (stereo not given in full)	-26%[8.59 µM]	x
O=C(O[C@@H]1Cc2c(O)cc(O)cc2OC1c1ccc(O)c(O)c1)c1cc(O)c(O)c(O)c1 (stereo not given in full)	13µM*	6%
CN1[C@@H](c2ccccc2)COc2c(Cl)cccc2S1(=O)=O	-9%	-44%
COC(=O)c1c(C)cc(OC(=O)c2c(C)cc(O)c(C=O)c2O)c(C)c1O	u	7.9µM*
O=C(Cc1ccc(Cl)c(Cl)c1)N1CCCCC1CN1CCCC1 (stereo not given)	7.9µM*	u
CCN1C(=NCCCCO)NC(c2cccc(C(F)(F)F)c2)C(C(=O)OC)=C1C (stereo not given)	-19%[8.59 µM]	14%[8.59 µM]
COc1ccc2c(c1)c(CC(=O)OCC(=O)O)c(C)n2C(=O)c1ccc(Cl)cc1	22%	-3%
CN1CCN(C(c2ccccc2)c2ccccc2)CC1	11µM*!	11µM*!
C[C@@H]1C(c2ccccc2)=CC(=O)c2nc3ccccc3cc2[C@@H]1C(=O)N1CCCC1	-10%[8.59 µM]	-3%[8.59 µM]
C=CCOC(=O)N[C@H](C(C(=O)OC)=C(C)NCc1ccccc1)c1ccc(C)cc1	47%[8.59 µM]	x
O=[N+]([O-])c1ccc(O)c2ncccc12	16µM*	11µM*
C[C@H](ON=C1[C@H]2CCn3c(=O)n(-c4ccccc4)c(=O)n3[C@@H]2[C@H](O)[C@@H]2O[C@H]12)c1cn([C@H](CO)Cc2ccccc2)nn1	7%[8.59 µM]	21%[8.59 µM]
C[C@@H]1O[C@H](O[C@@H]2[C@H](C)O[C@H](O[C@@H]3[C@H](C)O[C@H](O[C@H]4CC[C@]5(C)[C@@H](CC[C@@H]6[C@H]5C[C@@H](O)[C@]5(C)[C@@H](C7=CC(=O)OC7)CC[C@]65O)C4)C[C@@H]3O)C[C@@H]2O)C[C@H](O)[C@@H]1O	0.89µM*	0.13µM*
O=[N+]([O-])c1ccc(/C=N\O)o1	16%	-2%
COCCN1C(=O)C2=C(C1=O)C1N(C)c3ccccc3[C@@]13C[C@@H](CO)N=C3N2 (stereo not given in full)	25%[8.59 µM]	18%[8.59 µM]
COc1cc([C@@H]2c3cc4c(cc3[C@@H](O[C@@H]3O[C@@H]5CO[C@@H](C)O[C@H]5[C@H](O)[C@H]3O)[C@H]3COC(=O)[C@H]23)OCO4)cc(OC)c1O	u	1.1µM*
O=C(Cc1ccc(Cl)c(Cl)c1)N1CCCC[C@H]1CN1CCCC1	u	-25%
CCCCCCCCCC[n+]1cccc([C@@H]2CCCN2C)c1	6.3µM*	u
CCCC[C@H]1CN2[C@H](c3ccc(Br)cc3)[C@H](C)CC[C@H]2C(=O)O1	2%[8.59 µM]	8%[8.59 µM]
SMILES	Marburg entry	LASV entry inh
CO[C@@H]1c2ccccc2[C@H]2C(C(=O)O)c3c(n(C)c4ccccc34)[C@H]2[C@H]1C (stereo not given in full)	29%[8.59 µM]	-22%[8.59 µM]
COc1ccc(CCNC(=O)C(=O)c2c[nH]c3ccccc23)cc1	-3%	3.5µM*
C[C@H](CO)NS(=O)(=O)c1cccc(Cl)c1F	19%	14%
NC(N)=NN=C(/C=C/c1ccc([N+](=O)[O-])o1)/C=C/c1ccc([N+](=O)[O-])o1	14µM*	6.3µM*
COc1cccc([C@@H]2Oc3ccc(OC)cc3[C@H](O)[C@@H]2O)c1	-7%[8.59 µM]	-20%[8.59 µM]
CN1CCC[C@H]1c1cccnc1	6%	7%
c1ccc2sc(C3(N4CCCC4)CCCCC3)cc2c1	6.3µM*	1%
CCCCCCCCCCCCCCCCn1cc[n+](Cc2ccccc2)c1C	7.1µM*	11µM*
CN(C)C(=O)OC1=C(c2ccccc2)Sc2ccccc2-n2cccc21	-18%	u
CC(=O)OC[C@H]1O[C@H](C#CC(C)(C)C)C=C[C@H]1OC(C)=O	16%[8.59 µM]	20%[8.59 µM]
COc1ccc(CC2c3cc(OC)c(OC)cc3CCN2C)cc1OC (stereo not given)	4%	-19%
C=CCN1c2ccccc2[C@]23CCC(=O)N(CC(=O)OC)C2=NC(C(=O)OC)=C(C(=O)OC)[C@H]13	18%[8.59 µM]	13%[8.59 µM]
